# Source: PubChem BioAssay (National Center for Advancing Translational Sciences (NCATS))
# This is a sample that favours compounds with a hit; in the whole collection about 12% have one here.
# Sfp inh – Sfp phosphopantetheinyl transferase inhibition. Q9F4F7. Biochemical Sfp PPTase activity, qHTS. Potency, µM, inactives show largest response in the series, negative = inhibition, hits mostly inhibitors. 310,000 tested, 3.5% active. AID 1490;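 also: the enzyme is Sfp with the accession as filed and its product quenches rhodamine fluorescence; potency is read from the fitted curve at half-maximal effect; 0% = enzyme reaction without inhibitor and -100% = no enzyme wells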
#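 Fluorescence-quenching assay with 15 nM Sfp, 5 uM rhodamine-CoA and 12.5 uM BHQ-2-labelled ybbR peptide in pH 7.6 Hepes/MgCl2 buffer. Enzyme was pre-incubated with compound for 15 min at room temperature. Rate was taken from the 30-min fluorescence change (525/598 nm).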
# BAZ2B block – BAZ2B (human) inhibition | Potency, µM (highest dose often 114 µM), for inactives: top-dose activity change, negative = inhibition, hits mostly inhibitors | AlphaScreen BAZ2B-H3K14Ac peptide displacement | 360,000 tested, 4.4% active; also: potency is read from the fitted curve at half-maximal effect; % is scaled to controls: 0 for no effect and ±100 for the full control effect; nearly all actives have a fitted effect of over 60% in size
#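 In this displacement format the biotinylated H3(5-23) peptide acetylated at Lys14 serves as ligand at 50 nM, with BAZ2B at 50 nM in PBS pH 7.4 containing 0.01% Tween-20. Donor and acceptor beads are 10 ug/mL final.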
# G9a inh-1 – G9a (human) methyltransferase inhibition; Q96KQ7; G9a H3K9 monomethylation, AlphaScreen, 2 h; Potency, µM (doses to about 102 µM), inactives show at the highest dose activity, negative = inhibition, usual class: inhibitors; 350,000 tested, 8.8% active; AID 504332; also: potency is read from the fitted curve at half-maximal effect; % is scaled to controls: 0 for no effect and ±100 for the full control effect; nearly all actives have a fitted effect of over 75% in size
#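 Using a bead-based AlphaScreen, monomethylated H3K9 product from 2 h room-temperature reactions (G9a 20 nM, peptide 500 nM, SAM 20 uM) was detected with 0.5 ug/mL rabbit anti-H3K9me1 antibody.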
# L3MBTL1 block – inhibitors of human L3MBTL1. AlphaScreen L3MBTL1–H3K9me1 peptide binding. Potency, µM (titrated, usually from 57.1 µM), for inactives: top-dose activity, negative = inhibition, most hits filed as inhibitors. 230,000 tested, 0.66% active; also: potency is read from the fitted curve at half-maximal effect; % is scaled to controls: 0 for no effect and ±100 for the full control effect; nearly all actives have a fitted effect of over 60% in size
#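 Read-out is AlphaScreen signal from streptavidin donor and nickel chelate acceptor beads (10 ug/mL final each) bridging L3MBTL1 (50 nM) and biotinylated K9-monomethylated H3(1-15) peptide (75 nM), after 30 min compound exposure at room temperature.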
# HP1b chromo inh – blocks HP1-beta chromodomain binding to methylated histone tails | AlphaScreen HP1-beta / biotin-H3K9me3 peptide binding | P83916 | 390,000 tested, 0.56% active | AID 540317 | Potency, µM (titrated, usually from 114 µM), without a hit: top-dose activity change, negative = inhibition, usual class: inhibitors; also: potency is read from the fitted curve at half-maximal effect; nearly all actives have a fitted effect of over 70% in size
# Target sequence (P83916 whole entry, looked up): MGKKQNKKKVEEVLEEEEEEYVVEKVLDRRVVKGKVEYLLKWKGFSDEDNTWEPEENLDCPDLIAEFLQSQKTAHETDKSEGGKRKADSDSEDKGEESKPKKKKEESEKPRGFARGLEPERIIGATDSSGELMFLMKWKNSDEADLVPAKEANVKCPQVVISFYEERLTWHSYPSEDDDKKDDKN
#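 Compound inhibition of the preformed complex between 50 nM HP1-beta and 50 nM biotinylated H3K9me3 peptide was read by AlphaScreen. Buffer was PBS pH 7.4 with 0.01% Tween-20. Incubations ran 30 min at room temperature, with 10 ug/mL donor/acceptor beads.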
# JMJD2A Tudor – blocks the human JMJD2A Tudor domain. AlphaScreen JMJD2A-Tudor / H3K4me3 peptide binding. Potency, µM (titrated, usually from 114 µM), inactives show at the highest dose activity change, negative = inhibition, hits mostly inhibitors. AID 504339. 390,000 tested, 4.4% active; also: potency is read from the fitted curve at half-maximal effect; % is scaled to controls: 0 for no effect and ±100 for the full control effect; nearly all actives have a fitted effect of over 50% in size
# JMJD2E inh – JMJD2E (human) demethylase inhibition, confirmation. shares compounds with JMJD2A Tudor. Recombinant JMJD2E, FDH-coupled NADH fluorescence (FDH is formaldehyde dehydrogenase). Potency, µM (series often up to 56.8 µM), for the others: at the highest dose activity change, negative = inhibition, most hits filed as inhibitors. 140 tested, 93% active
# Target sequence (B2RXH2 1-337 limits assumed): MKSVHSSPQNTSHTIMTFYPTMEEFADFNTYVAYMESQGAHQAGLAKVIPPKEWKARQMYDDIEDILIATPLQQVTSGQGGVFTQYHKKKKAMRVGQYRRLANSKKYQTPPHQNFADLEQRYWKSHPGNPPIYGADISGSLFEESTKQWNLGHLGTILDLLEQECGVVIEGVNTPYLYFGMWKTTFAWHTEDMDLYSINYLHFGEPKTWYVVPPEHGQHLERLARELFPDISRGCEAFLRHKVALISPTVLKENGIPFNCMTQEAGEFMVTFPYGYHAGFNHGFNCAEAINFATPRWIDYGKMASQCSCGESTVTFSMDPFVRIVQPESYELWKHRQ
# FDH counter – blocks Pseudomonas putida formaldehyde dehydrogenase, flagging JMJD2E artifacts; shares compounds with JMJD2A Tudor; FDH enzyme assay, NADH fluorescence kinetic; Potency, µM (series often up to 56.7 µM), for inactives: at the highest dose activity, negative = inhibition, usual class: inhibitors; 140 tested, 10% active
# G9a inh-2 – inhibits human G9a histone lysine methyltransferase, hit confirmation. shares compounds with JMJD2A Tudor. G9a H3K9 monomethylation, AlphaScreen, 2 h. Potency, µM, hits mostly inhibitors. 370 tested, 89% active. AID 588344; also: potency is read from the fitted curve at half-maximal effect; nearly all actives have a fitted effect of over 65% in size
# RGS4 inh – confirmation of human RGS4 inhibitors; RGS4 GAP activity, Transcreener GDP fluorescence polarization; AID 602388; shares compounds with JMJD2A Tudor; Potency, µM, most hits filed as inhibitors; 25 tested, 80% active
# Target sequence (P49798 whole entry, looked up): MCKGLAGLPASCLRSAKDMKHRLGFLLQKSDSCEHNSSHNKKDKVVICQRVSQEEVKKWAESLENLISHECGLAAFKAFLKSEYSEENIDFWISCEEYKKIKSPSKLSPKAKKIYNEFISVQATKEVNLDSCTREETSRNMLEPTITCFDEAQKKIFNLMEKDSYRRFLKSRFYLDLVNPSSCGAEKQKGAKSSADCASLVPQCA
# * = called active by the depositor; ? = inconclusive; · = not tested or not shown; [ ] = remark or other dose. Calls follow the shape of the dose curve; as a rule, active = well fitted curve in the direction sought with a large enough effect; inconclusive = small, poorly fitted or top-dose-only effect, or another doubt; inactive = no such curve, though single readings can be large; an effect the other way counts as inactive or inconclusive.
SMILES,Sfp inh,BAZ2B block,G9a inh-1,L3MBTL1 block,HP1b chromo inh,JMJD2A Tudor,G9a inh-2,others
CCOC(=O)N1CCc2c(sc(NCc3cccc(F)c3)c2C(=O)Nc2ccc(OC)cc2OC)C1,·,?,?,·,?,?,2.5*,
CCCCCC(=O)NNC1CC(=O)N(c2cccc(OCC)c2)C1=O (stereo not drawn),-8%,16%,·,58%,17%,-22%,·,
O=C(Cn1c(=O)n(Cc2ccco2)c(=O)c2ccccc21)Nc1ccc(Cl)cc1Cl,·,0%,2%[59 µM],·,8%,-7%,·,
CSC1=N/C(=C\c2ccc(Cl)cc2)C(=O)N1N(C)C,-7%,-27%,15%,-16%,28%,-5%,·,
Oc1ccc(CNc2ccccc2)c2cccnc12,21%,32µM*,1.3µM*,?,?,79µM*,·,JMJD2E inh=2µM*;FDH counter=-21%
CN(C)c1ccc(NC(=O)Nc2cccc3ccccc23)cc1,-7%,?,2.8µM*,-25%,-14%,-15%[11.4 µM],1.1*,
COc1ccc(N2CCC(CNC(=O)Nc3ccccc3)C2)cc1 (stereo not drawn),-10%,50µM*,?,·,45µM*,18µM*,1*,
Cc1cccc(NC(=O)c2cc(S(=O)(=O)N3CCc4ccccc43)ccc2F)c1C,·,7%,0%[59 µM],·,5%,-13%,·,
CN(C)c1ccc(NC(=O)Nc2ccc3snnc3c2)cc1,-5%,-35%,1.3µM*,-13%,-27%,-16%,1.6*,
O=C(CCn1c(=O)c2cccn2c2cccnc21)N1CCN(c2ccccc2F)CC1,·,?,-9%[59 µM],·,22%,-18%,·,
COc1ccccc1NC(=O)c1csc2c1CCC(C)C2 (stereo not drawn),?,-26%,?,-24%,129%,87%,·,
COc1ccc(N2CCN(C(=O)CCS(=O)(=O)c3ccc(OC)cc3)CC2)cc1,7%,3%,?,·,28%,-13%,·,
CCOC(=O)N1CCc2c(sc(NCc3cccc(F)c3)c2C(=O)Nc2ccc(OC)cc2)C1,·,79µM*,?,·,-19%,10µM*,2.3*,
CCOC(=O)N1CCc2c(sc(NCc3ccc(N(C)C)cc3)c2C(=O)Nc2ccc(OC)cc2)C1,·,22µM*,2.8µM*,·,?,14µM*,3.6*,
CCN(CC)c1ccc(NC(=O)CN2CCN(CC(=O)Nc3ccc(F)cc3)CC2)cc1,-12%,?,2.2µM*,·,?,?,2.8*,
COc1cc(/C=N/O)cc(Cl)c1OC,6%,2%,-4%[59 µM],3%,5%,-2%[57.1 µM],·,
CN(C)c1ccc(Nc2nc(-c3cccnc3)cs2)cc1,-27%,?,?,-14%,-6%,-34%,0.5*,
CCN(CC)c1ccc(NC(=O)COC(=O)CCC(=O)c2ccc(F)cc2)cc1,-4%,?,1.6µM*,·,-21%,-35%,1.6*,
Cc1cc(C)cc(NC(=O)CSCc2cc(=O)c3cc(Cl)ccc3[nH]2)c1,·,4%,25%[59 µM],·,18%[57 µM],-17%,·,
Cc1ccc(C)c(Cn2c(=O)n(CCCC(=O)NCc3ccc4c(c3)OCO4)c(=O)c3sccc32)c1,·,-7%,-1%[59 µM],·,-1%,-15%,·,
CNC(=O)NC(=O)CSc1ccc(S(=O)(=O)N2CCOCC2)cn1,·,-3%,?,1%,47%,2%,5*,
CCN(c1ccc(OC)cc1)S(=O)(=O)c1nnc(NC(=O)c2ccccc2C)s1,·,-14%,-41%[59 µM],·,18%,-14%,·,
Cc1ccccc1NCc1ccc(O)c2ncccc12,3%,50µM*,1.1µM*,?,?,28µM*,·,JMJD2E inh=1.4µM*;FDH counter=-13%
Cc1cccc(OCCCC(=O)Nc2ccc(N(C)C)cc2)c1,0%,?,1.8µM*,-27%,-15%,?,0.89*,
CC(=O)NCC(=O)OCC(=O)c1ccccc1,15%,2%,-5%[59 µM],·,21%,-11%,·,
SMILES,Sfp inh,BAZ2B block,G9a inh-1,L3MBTL1 block,HP1b chromo inh,JMJD2A Tudor,G9a inh-2,others
Cc1nnc(NC(=O)c2sc3nc(-c4cccs4)cc(C(F)(F)F)c3c2N)s1,-1%,-33%,0%,-1%,48%,-19%,·,
CC(C)CCCC(C)CCCC(C)CCCCC(C)CCCC(C)CCCC(C)C (stereo not drawn),23%,·,33%[59 µM],·,·,·,·,
COc1cccc(CNc2ccc(N3CCCCC3)cc2)c1OC,2.8µM*,14µM*,?,20µM*,40µM*,35µM*,0.89*,
COc1cccc(OC)c1C(=O)N1CCN(Cc2ccccc2C(F)(F)F)CC1,?,20µM*,?,·,?,7.9µM*,4.5*,
CCC(Sc1nc2nccnc2c(=O)n1Cc1ccc(C)cc1)C(=O)NC1CCCCC1 (stereo not drawn),·,7%,-5%[59 µM],·,35%,8%,·,
CCOc1ccc(NC(=O)c2c(NCc3cccnc3)sc3c2CCCC3)cc1,·,-29%,2.8µM*,·,-11%,22µM*,1.6*,
Cc1cccc(NC(c2ccc(C)s2)c2ccc3ccc(C)nc3c2O)n1 (stereo not drawn),-3%,8%,1.8µM*,-12%,-2%,-4%,0.4*,
COc1ccc(NC(=O)C2CC(c3cc(OC)c(OC)c(OC)c3)=NO2)cc1OC (stereo not drawn),-3%,-30%,?,·,-4%,-28%,·,
COc1ccc(S(=O)(=O)N(CCO)c2ccccc2CN(C)C/C=C/c2ccc(Cl)cc2)cc1,-28%,·,?,·,·,·,·,
COc1ccccc1CNC(=O)CCC(=O)N1CC2CCCN2c2ccccc21 (stereo not drawn),·,-32%,-25%[59 µM],·,8%,-35%,·,
CC(C)c1ccc(CNc2ccc(N3CCOCC3)cc2)cc1,45µM*,13µM*,?,?,11µM*,40µM*,10*,
Cc1cccc(/N=C/C2=C(O)CC(C)(C)CC2=O)n1,17%,1%,?,3%,25%,-2%,·,
COc1ccc(Cc2nnc(SCC(=O)NC3CCCCC3)n2C)cc1,0%,-1%,?,·,29%,-3%,10*,
Cc1cccc(OCc2nnc(SCC(=O)Nc3cccc(C(=O)N4CCOCC4)c3)o2)c1C,-6%,-21%,2µM*,4%,12%,-9%,5*,
